Screens from PubChem.
HT1080-NT tox = kills 2HG-producing HT-1080-NT fibrosarcoma cells | HT-1080-NT fibrosarcoma viability, CellTiter-Glo ATP luminescence, 48 h | Potency, µM (titrated, usually from 46.1 µM), most hits filed as cytotoxic | 1.6% of 360,000 active | AID 686970;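 further: NT is the 2HG producing partner of a matched IDH1 knockdown line; nearly all actives have a fitted effect of over 55% in size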
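HT-1080-NT; 750 cells/well; 5% FBS RPMI; 48 h compound, 37 degrees C; CellTiter-Glo luminescence; curve fitting and curve-class assignment.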
ALOX12 inh = blocks human arachidonate 12S-lipoxygenase. P18054. AID 1671190. 1.1% of 580,000 active. Potency, µM (titrated, usually from 108 µM), actives largely listed as inhibitors. purified 12hLO, xylenol orange hydroperoxide absorbance
Target sequence (P18054 whole entry, looked up): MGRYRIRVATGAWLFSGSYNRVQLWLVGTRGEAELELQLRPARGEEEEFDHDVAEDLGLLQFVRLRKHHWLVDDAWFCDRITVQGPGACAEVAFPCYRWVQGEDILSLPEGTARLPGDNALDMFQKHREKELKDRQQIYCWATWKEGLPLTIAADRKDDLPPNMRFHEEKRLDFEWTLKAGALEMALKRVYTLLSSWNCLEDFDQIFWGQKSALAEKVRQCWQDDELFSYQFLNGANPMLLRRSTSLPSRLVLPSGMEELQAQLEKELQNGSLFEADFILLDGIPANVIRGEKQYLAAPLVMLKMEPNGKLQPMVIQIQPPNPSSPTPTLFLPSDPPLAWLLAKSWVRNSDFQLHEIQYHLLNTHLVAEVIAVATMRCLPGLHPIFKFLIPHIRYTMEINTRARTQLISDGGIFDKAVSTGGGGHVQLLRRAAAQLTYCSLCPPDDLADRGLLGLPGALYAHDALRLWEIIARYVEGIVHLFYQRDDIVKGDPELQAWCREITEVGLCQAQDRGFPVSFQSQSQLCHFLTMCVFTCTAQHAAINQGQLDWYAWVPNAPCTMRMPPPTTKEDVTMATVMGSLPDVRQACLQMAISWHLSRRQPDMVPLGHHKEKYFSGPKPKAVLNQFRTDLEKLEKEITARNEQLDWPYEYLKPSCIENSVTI
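Purified human 12hLO (150 nM final) in 25 mM Hepes, 0.01% Triton X-100, pH 7.0 was preincubated 15 min at room temperature with compound. Then 40 uM arachidonic acid was added, 30 min. Hydroperoxide was read by Fe-XO absorbance ratio 573/405 nm.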
IL-1B inflam inh = inhibitors of inflammasome signaling (IL-1 beta secretion); activity change, % at 57.5 µM; 4.7% of 360,000 active; AID 743279; THP-1 LPS/ATP IL-1B secretion, AlphaLISA, 16 h; hits give low values; in the data active means activity change below about -50%; inconclusive means mostly about -30% to -49%
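Secreted IL-1B measured by AlphaLISA bead assay after 16 h compound exposure of THP-1 cells; compounds (final up to 57.5 uM) added 1 h before LPS (250 ng/mL) and ATP (1.25 mM) stimulation; lower signal means less secretion.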
DT40 TDP1 no CPT = qHTS for Inhibitors of human tyrosyl-DNA phosphodiesterase 1 (TDP1): qHTS in cells in absence of CPT; DT40 Tdp1-/- hTDP1 cells, no CPT, ATP luminescence, 48 h; Potency, µM (top dose mostly 46.2 µM), hits mostly inhibitors; 15% of 420,000 active; further: nearly all actives have a fitted effect of over 55% in size
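Chicken DT40 Tdp1-/- cells stably complemented with human TDP1 were seeded at 400 cells/well with DMSO in place of 20 nM camptothecin. After compound pinning, cells grew at least 48 hr at 37 °C; viability read by CellTiter-Glo luminescence.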
HT1080 IDH1KD tx = HT-1080 IDH1 knockdown cell toxicity (counter line); HT-1080 IDH1 knockdown viability, ATP luminescence, 48 h; Potency, µM (doses to about 46.1 µM), usual class: cytotoxic; 2% of 360,000 active; AID 686971
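IDH1KD HT-1080 cells, 750/well, RPMI + 5% FBS; compound pinned after 2 h settling; 48 h, 37 °C; CellTiter-Glo luminescence; % activity normalised to DMSO and no-cell wells; curves fitted, classed by r2 and efficacy.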
DT40 TDP1 CPT = DT40-hTDP1 cell growth loss with CPT; chicken DT40 Tdp1-/-;hTDP1 cells + 20 nM CPT, ATP luminescence, 48 h; Potency, µM (titrated, usually from 46.2 µM), most hits filed as inhibitors; 12% of 420,000 active; further: nearly all actives have a fitted effect of over 55% in size
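Chicken DT40 Tdp1-/- cells complemented with human TDP1, 400 cells/well, exposed to compounds plus 20 nM camptothecin for at least 48 h at 37 C; viability read as ATP content by CellTiter-Glo luminescence.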
Of the large screens only hits and unclear results are named; the others gave an inactive call. This is one part of a sample in which hits are shown more often than they occur. Unless noted, the call rests on the fitted dose curve; in most records, active means well fitted curve in the direction sought with a large enough effect; inconclusive means small, poorly fitted or top-dose-only effect, or another doubt; inactive means no such curve, though single readings can be large; an effect the other way counts as inactive or inconclusive.

C=CCc1cc(OC)c2c(c1)OCO2	none
CCOc1ccc(CN2CCN(c3cccc(C)c3C)CC2)cc1	none (no result: HT1080-NT tox, IL-1B inflam inh, DT40 TDP1 no CPT, HT1080 IDH1KD tx, DT40 TDP1 CPT)
COc1ccc(-c2ccc(=O)n3c2[C@@H]2C[C@@H](CN(C(=O)NC4CCCCC4)C2)C3)cc1	none (no result: HT1080-NT tox, IL-1B inflam inh, DT40 TDP1 no CPT, HT1080 IDH1KD tx, DT40 TDP1 CPT)
O=[N+]([O-])c1ccc(NCCNCCO)c2ncccc12	none (no result: HT1080-NT tox, IL-1B inflam inh, DT40 TDP1 no CPT, HT1080 IDH1KD tx, DT40 TDP1 CPT)
O=C(CSC1c2ccccc2-c2ccccc21)N/N=C/c1ccc(C(=O)O)cc1	none
Cn1nc(-c2ccccc2)cc1[C@H]1CN2CC[C@H]1C[C@@H]2CNC(=O)c1ccco1	none (no result: HT1080-NT tox, IL-1B inflam inh, DT40 TDP1 no CPT, HT1080 IDH1KD tx, DT40 TDP1 CPT)
CCNC(=O)C1OC(n2cnc3c(N)ncnc32)C(O)C1O (configuration not stated)	HT1080-NT tox inconclusive, IL-1B inflam inh inconclusive, HT1080 IDH1KD tx inconclusive
Cc1cc(-c2ccc(C)c(S(=O)(=O)N3CCOc4ccc(Cl)cc43)c2)on1	DT40 TDP1 no CPT 13µM, DT40 TDP1 CPT 21µM (no result: HT1080-NT tox, IL-1B inflam inh, HT1080 IDH1KD tx)
Cc1cc2oc(=O)cc(-c3cc4ccccc4o3)c2cc1OC(=O)N(C)C	DT40 TDP1 no CPT inconclusive, DT40 TDP1 CPT 14.6µM
Cc1oc(-c2cccc(Cl)c2)nc1CN1CCC(C(=O)NCCCN2CCN(c3ccc(F)cc3)CC2)CC1	ALOX12 inh inconclusive, DT40 TDP1 no CPT 2.9µM, DT40 TDP1 CPT 4.6µM (no result: HT1080-NT tox, IL-1B inflam inh, HT1080 IDH1KD tx)
CC1(C)CC(=O)C2=C(C1)OC(N)=C([N+](=O)[O-])C2c1ccc(C#N)s1 (configuration not stated)	IL-1B inflam inh inconclusive, DT40 TDP1 no CPT inconclusive, DT40 TDP1 CPT 20.6µM
O=C(CC1CCCC1)N1[C@H]2CC[C@@H]1c1cnc(-c3ccc(F)cc3)nc1C2	none (no result: HT1080-NT tox, IL-1B inflam inh, DT40 TDP1 no CPT, HT1080 IDH1KD tx, DT40 TDP1 CPT)
COc1ccc(-c2noc(=O)n2Cc2cc(C)ccc2C)cc1	HT1080-NT tox inconclusive, DT40 TDP1 no CPT 23.1µM, HT1080 IDH1KD tx inconclusive, DT40 TDP1 CPT inconclusive
Cc1oc(-c2cccc(Cl)c2)nc1CN1CCC(C(=O)NC(C)c2ccccc2)CC1 (configuration not stated)	ALOX12 inh inconclusive, DT40 TDP1 no CPT 4.6µM, DT40 TDP1 CPT 4.1µM (no result: HT1080-NT tox, IL-1B inflam inh, HT1080 IDH1KD tx)
C=C(COC(=O)CCC(=O)O)CC1CC(O)[C@]2(C)OC3CC4OC5C[C@]6(C)O[C@]7(C)CCC8OC9C[C@]%10(C)OC%11C(C)=CC(=O)OC%11CC%10OC9C[C@@H](C)C8OC7CC6O[C@]5(C)C/C=C\C4OC3CC2O1 (some centres not stated)	DT40 TDP1 no CPT inconclusive, DT40 TDP1 CPT 13µM (no result: ALOX12 inh)
COc1cc(C2c3cc4c(c(O)c3CC3COC(=O)C32)OCO4)cc(OC)c1O (configuration not stated)	ALOX12 inh inconclusive, DT40 TDP1 no CPT inconclusive, DT40 TDP1 CPT 0.071µM (no result: HT1080-NT tox, IL-1B inflam inh, HT1080 IDH1KD tx)
COC[C@H]1CCCN1C[C@H]1CN2CC[C@H]1C[C@@H]2CNC(=O)c1ccc(N(C)C)cc1	none (no result: HT1080-NT tox, IL-1B inflam inh, DT40 TDP1 no CPT, HT1080 IDH1KD tx, DT40 TDP1 CPT)
Cc1cc(-c2nnn(CCCOC(C)(C)C)c2C)ccc1-c1cn(CCCOC(C)(C)C)nn1	DT40 TDP1 no CPT 6.51µM, DT40 TDP1 CPT 8.2µM
COC(=O)C1=C(c2ccccc2)C[C@@H]2CC[C@H]1N2C(=O)NCC1CC1	DT40 TDP1 no CPT inconclusive, DT40 TDP1 CPT inconclusive
Cc1ccsc1C(=O)C1CCCN(Cc2cccn2-c2ccccn2)C1 (configuration not stated)	HT1080-NT tox inconclusive, DT40 TDP1 no CPT inconclusive, HT1080 IDH1KD tx inconclusive, DT40 TDP1 CPT 21µM
CC(C)N(C)CC1CCN(C(=O)c2cn(Cc3ccccc3)c3ccccc23)CC1	none (no result: HT1080-NT tox, IL-1B inflam inh, DT40 TDP1 no CPT, HT1080 IDH1KD tx, DT40 TDP1 CPT)
COC(=O)C1=C(c2cc3ccccc3s2)C[C@@H]2CC[C@H]1N2C(=O)NCC1CC1	ALOX12 inh inconclusive, DT40 TDP1 no CPT 16µM, DT40 TDP1 CPT inconclusive
Nc1nc(F)nc2c1ncn2[C@@H]1O[C@H](CO)[C@@H](O)[C@H]1O	HT1080-NT tox 0.65µM, IL-1B inflam inh -74, DT40 TDP1 no CPT 0.16µM, HT1080 IDH1KD tx 0.23µM, DT40 TDP1 CPT 0.058µM
Clc1ccccc1CNCCc1c[nH]c2ccccc12	DT40 TDP1 no CPT inconclusive
O=c1c2ccccc2nc(/C=C\c2cccc(Br)c2)n1-c1ccc(O)cc1	DT40 TDP1 no CPT inconclusive, DT40 TDP1 CPT inconclusive (no result: HT1080-NT tox, IL-1B inflam inh, HT1080 IDH1KD tx)
CN(C)C(=O)Oc1ccc(C(=O)c2ccccc2)cc1	none
COc1cc(/C=C/c2nc3ccccc3c(=O)n2-c2ccccc2O)ccc1O	HT1080-NT tox inconclusive, ALOX12 inh inconclusive, IL-1B inflam inh -66, DT40 TDP1 no CPT inconclusive, HT1080 IDH1KD tx inconclusive, DT40 TDP1 CPT inconclusive
COCc1cn(C[C@H]2C[C@@H]3CCN2C[C@@H]3C(=O)NCc2ccccc2)nn1	none (no result: HT1080-NT tox, IL-1B inflam inh, DT40 TDP1 no CPT, HT1080 IDH1KD tx, DT40 TDP1 CPT)
